AmpC detergent = blocks E. coli AmpC beta-lactamase in detergent assay. P00811. AmpC hydrolysis of nitrocefin, absorbance 480 nm, 0.01% Triton. Potency, µM (series often up to 114 µM), inactives show at the top dose activity change, negative = inhibition, hits mostly inhibitors. actives 0.041% (n = 370,000). AID 485294;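 note: 0% = no-compound wells and -100% = no-enzyme wells; nearly all actives have a fitted effect of over 25% in size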
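AmpC (5.3 nM in the dispensed reagent) in 20 mM phosphate pH 7.0 with 0.01% (detergent screen) or 0.0001% Triton X-100 was preincubated with compounds for 15 min at room temperature. Nitrocefin was then added from an 800 uM solution, and hydrolysis was followed at 480 nm.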
TbPYK inhibitor = inhibitors of Trypanosoma brucei pyruvate kinase | Potency, µM (doses to about 76.8 µM), inactives show at the highest dose activity, negative = inhibition, usual class: inhibitors | Q57TT1 | TbPYK enzyme, Kinase-Glo Plus ATP luminescence, 45 min | actives 0.12% (n = 410,000); note: nearly all actives have a fitted effect of over 50% in size
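Assay buffer: 50 mM TEA pH 7.2, 100 mM KCl, 10 mM MgCl2, 0.05% BSA, 0.01% Tween-20. Pyruvate kinase from T. brucei plus substrate met compound, then ADP (130 uM final). Luminescence was read post 45 min RT.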
LmPK inh = inhibitors of Leishmania mexicana pyruvate kinase | Q27686 | purified LmPK, Kinase-Glo ATP luminescence, 1 h | Potency, µM (series often up to 57.5 µM), inactives show at the highest dose activity change, negative = inhibition, most hits filed as inhibitors | actives 0.37% (n = 290,000)
Target sequence (Q27686 whole entry, looked up): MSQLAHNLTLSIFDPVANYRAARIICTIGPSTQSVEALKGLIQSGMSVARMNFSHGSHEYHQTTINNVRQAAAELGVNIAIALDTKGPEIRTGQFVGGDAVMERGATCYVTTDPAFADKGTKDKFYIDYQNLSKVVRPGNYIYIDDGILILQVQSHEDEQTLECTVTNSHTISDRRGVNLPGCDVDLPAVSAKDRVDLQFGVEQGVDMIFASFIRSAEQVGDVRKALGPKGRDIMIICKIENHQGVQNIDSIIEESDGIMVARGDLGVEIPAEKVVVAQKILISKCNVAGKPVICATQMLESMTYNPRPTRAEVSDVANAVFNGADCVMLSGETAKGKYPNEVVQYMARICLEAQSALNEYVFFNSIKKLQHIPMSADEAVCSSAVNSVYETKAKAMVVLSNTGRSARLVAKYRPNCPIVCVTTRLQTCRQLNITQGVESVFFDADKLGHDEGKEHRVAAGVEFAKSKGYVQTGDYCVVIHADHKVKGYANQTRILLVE
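Purified LmPK (0.1 nM) converted ADP (0.1 mM) to ATP with PEP (0.5 mM) in imidazole buffer pH 7.2 with KCl and MgCl2, 1 h at room temperature. ATP was read by Kinase-Glo luminescence; data normalized to uninhibited and no-enzyme controls.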
AmpC inh no detg = AmpC beta-lactamase inhibition without detergent; P00811; AmpC nitrocefin hydrolysis, absorbance 480 nm, 0.0001% Triton; Potency, µM (titrated, usually from 57.1 µM), for inactives: top-dose activity change, negative = inhibition, hits mostly inhibitors; actives 0.52% (n = 330,000);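 note: plate controls were no compound for no effect and no enzyme for full effect; nearly all actives have a fitted effect of over 20% in size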
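20 mM phosphate pH 7.0 + 0.01% (detergent screen) or 0.0001% Triton X-100; 5.3 nM AmpC reagent; cpd preinc 15 min RT; nitrocefin (800 uM stock) to start; A480 q20 s × 4 min; Activity was normalised to no-enzyme and no-compound control wells.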
RE007 growth inh = less growth of the S. pombe RE007 Vpr strain; S. pombe RE007 Vpr strain, BacTiter-Glo ATP luminescence, 24 h; Potency, µM (titrated, usually from 92.2 µM), for the others: at the top dose activity change, negative = less growth, most hits filed as inhibitors; actives 0.21% (n = 360,000); active = well fitted falling curve with a large enough effect; inconclusive = small, poorly fitted or top-dose-only effect; inactive = no such curve, though single readings can be large or run the other way; note: nearly all actives have a fitted effect of over 50% in size
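Fission yeast RE007 carrying one integrated HIV-1 vpr copy, seeded at OD 0.01 in PMG+AL medium with 23 nL pinned compound. Grown 24 h at 30 degrees; viability read by BacTiter-Glo luminescence after 5 min.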
FBPA Giardia inh = blocks Giardia fructose-bisphosphate aldolase activity | A8B2U2 | actives 0.71% (n = 290,000) | Potency, µM (doses to about 59.6 µM), for inactives: at the top dose activity, negative = inhibition, hits mostly inhibitors | purified Giardia FBPA; note: nearly all actives have a fitted effect of over 55% in size
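40 nM FBPA preincubated 10 min at RT with compound (up to 57.5 uM final), then substrate plus GAPDH/TPI/NAD/arsenate coupling and diaphorase/resazurin added. Fluorescence read after 20 min at RT, 525/598 nm.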
An asterisk follows results filed as active; ? = inconclusive; nt = not tested or not shown; [ ] = another dose, or the depositor's remark. This is a sample that favours compounds with a hit; in the whole collection about 1.4% have one here. Unless noted, calls come from the whole dose curve; as a rule, active = well fitted curve in the direction sought with a large enough effect; inconclusive = small, poorly fitted or top-dose-only effect, or another doubt; inactive = no such curve, though single readings can be large; an effect the other way counts as inactive or inconclusive. Unless noted, % is set by controls: 0 for no effect and ±100 for the full control effect; potency is the fitted concentration of half-maximal effect.

SMILES	AmpC detergent	TbPYK inhibitor	LmPK inh	AmpC inh no detg	RE007 growth inh	FBPA Giardia inh
CCN1/C(=C/C=C/c2oc3ccc4ccccc4c3[n+]2CC)Oc2ccc3ccccc3c21	-8%	-14%	-17%	-1%	13µM*	-4%
CCc1ccc(NC(=O)c2cc(=O)c3ccc(C)c(C)c3o2)cc1	-6%	1%	nt	nt	nt	nt
COC(=O)COc1ccc(Oc2nc(NC(C)(C)C)nc(N(C)C)n2)nn1	-1%	1%	nt	nt	nt	nt
S=c1[nH]c(-c2ccccc2)cn1/N=C/c1ccncc1	4%	?	4.5µM*	-33%	3%	-1%
Nn1cnnc1N/N=C\c1ccc(-c2ccccc2[N+](=O)[O-])o1	-11%	-3%	-2%	-21%	-9%	1.8µM*
CCOc1ccc(N2CC(NC(=O)c3cccc4ccccc34)CC2=O)cc1 (stereo not drawn)	?	-3%	nt	32µM*	11%	nt
COc1cc(/C=C2\CC/C(=C\c3cc(OC)c(O)c(OC)c3)C2=O)cc(OC)c1O	?	?	0%	39%	5%	1.6µM*
COc1ccccc1COCC(O)CNCC1(N2CCCCC2)CCCCC1 (stereo not drawn)	0%	-10%	-8%	0.14µM*	-1%	-1%
CCc1nnc(NC(=O)CN2CCN(C3CCCCC3)CC2)s1	-8%	-2%	-1%	-3%	0%	?
COc1ccc(OCC(=O)NCCNC(=O)c2ccccn2)cc1	1%	10%	-7%	-2%	-8%	8%
Cc1ccsc1C=Nc1ccc(O)cc1	-9%	-14%	-19%	-25%	-10%	5.6µM*
O=c1/c(=C\c2cc([N+](=O)[O-])cc([N+](=O)[O-])c2O)sc2nc3ccccc3n12	?	28µM*	-4%	-46%	1%	16µM*
Cc1[nH]n(-c2ccccc2)c(=O)c1C=Nc1ccc(S(=O)(=O)N=C(N)N)cc1	2%	2%	6%	-15%	-3%	-5%
COc1cc2c(cc1O)CCN[C@@]21CS[C@H]2c3c(OC(C)=O)c(C)c4c(c3C(COC1=O)N1C2C2c3c(cc(C)c(OC)c3O)CC([C@@H]1O)N2C)OCO4 (stereo partly drawn)	nt	-3%	nt	nt	nt	nt
N#C/C(=C\c1ccc(Sc2nc3ccccc3[nH]2)o1)c1ccccc1	?	4%	9%	-39%	-7%	-14%
O=C(OCC1OC(OC(=O)c2cc(O)c(O)c(OC(=O)c3cc(O)c(O)c(O)c3)c2)[C@@H](OC(=O)c2cc(O)c(O)c(OC(=O)c3cc(O)c(O)c(O)c3)c2)C(OC(=O)c2cc(O)c(O)c(OC(=O)c3cc(O)c(O)c(O)c3)c2)C1OC(=O)c1cc(O)c(O)c(OC(=O)c2cc(O)c(O)c(O)c2)c1)c1cc(O)c(O)c(OC(=O)c2cc(O)c(O)c(O)c2)c1 (stereo partly drawn)	nt	?	nt	nt	nt	3.5µM*
COc1ccccc1NC(=O)c1c(-c2ccc(C)cc2)nnc2ccccc12	0%	5%[15.4 µM]	nt	nt	nt	nt
Cn1ncc(C(=O)N2CCN(c3ccc(F)cc3)CC2)c1C1CCN(C(=O)OC(C)(C)C)CC1	14%	2%[15.4 µM]	nt	nt	nt	nt
Cc1ccc(C)c(Cn2c3ccccc3c3cnn(CC(=O)NC4CCC(C)CC4)c(=O)c32)c1 (stereo not drawn)	18%	-3%	nt	nt	nt	nt
Cc1cc(C)n(-c2nc(C)c(C)c(=O)n2CC(=O)Nc2ccc(Cl)c(Cl)c2)n1	4%	-2%	nt	nt	nt	nt
S=C(Nc1ccccc1)Nc1ccccn1	nt	-3%	nt	nt	-13%	nt
CC(NC(=O)/C(C#N)=C/c1ccc([N+](=O)[O-])o1)c1ccccc1 (stereo not drawn)	-10%	4%	1%	-39%	5µM*	?
COCCNC(=O)C(=O)Nc1cccc(Br)c1	?	-2%	8%	-18%	-6%	0%
CCOc1ccc(N2CC(NC(=O)c3ccco3)CC2=O)cc1 (stereo not drawn)	3%	-11%	nt	nt	nt	nt
CCOc1cccc2sc(N3CCN(C(=O)c4ccc5c(c4)CCCC5)CC3)nc12	4%	-3%	nt	nt	nt	nt
SMILES	AmpC detergent	TbPYK inhibitor	LmPK inh	AmpC inh no detg	RE007 growth inh	FBPA Giardia inh
CCCCn1c(-c2ccc([N+](=O)[O-])cc2)n[nH]c1=S	0%	1.1µM*	?	-20%	10%	3%
Cc1cccc(CCNc2ncnc3onc(-c4ccc(Cl)cc4)c23)c1	-15%	-8%	nt	nt	nt	nt
COc1ccccc1C1CC(=O)Oc2cc3c(cc21)OCO3 (stereo not drawn)	nt	nt	nt	nt	nt	40µM*
Nc1cc2sc(-c3ccc(C(=O)O)cc3)nc2cc1Cl	?	?	16µM*	-12%	?	-30%
Cc1cc(C)cc(OCC(=O)NCC(c2ccc(Cl)cc2)N2CCCCC2)c1 (stereo not drawn)	19%	1%	nt	nt	nt	nt
Oc1cc2c(cc1O)[C@H]1c3ccccc3CN[C@@H]1CC2	-3%	nt	4.5µM*	-18%	nt	-22%
Cc1cccc(CNC(=O)CCCn2c(=O)c3cccn3c3ccc(F)cc32)c1	9%	-1%	nt	nt	nt	nt
Fc1ccc(-c2noc3ncnc(N4CCCCC4)c23)cc1	-7%	3%	nt	nt	nt	nt
CCCSC1=N/C(=C\c2ccc([N+](=O)[O-])o2)C(=O)S1	-14%	?	-8%	-3%[2.29 µM]	?	?
NCCc1cc(O)c(O)cc1O	nt	?	nt	nt	6%[18.4 µM]	5.6µM*
S=C(S)N1CCCC1	?	-14%	nt	-16%	-5%	13µM*
Cc1cc(C)c(S(=O)(=O)Nc2cccc3cccnc23)c(C)c1	nt	nt	nt	nt	nt	-3%
COc1ccc(-c2nn(-c3ccccc3)cc2C(=O)Nc2cccc(C(=O)O)c2)cc1[N+](=O)[O-]	-3%	2%	-1%	3.5µM*	9%	-2%
Cc1ccc(C2CC(c3cccc(Cl)c3)n3nc(N)nc3N2)cc1 (stereo not drawn)	?	-20%	1%	6.3µM*	0%	1%
O=C(CSc1nc(-c2ccccc2)no1)N1CCCCC1	7%	-2%	nt	nt	nt	nt
CC(c1ccc(F)cc1)n1c(-c2ccc3ccccc3n2)n[nH]c1=S (stereo not drawn)	-7%	-13%	11µM*	-41%	9%	nt
COc1ccc(C(=O)Nc2oc(-c3ccccc3)c(-c3ccccc3)c2C#N)cc1	-6%	5%	4%	8.9µM*	2%	0%

Source: PubChem (National Center for Advancing Translational Sciences (NCATS))
